The record followed here is PubChem BioAssay.

Values without a mark were called inactive. For some of these results: Entries with a potency or affinity are not part of this list. The source made the active and inactive calls. Unless noted, no rule for the calls is given here.

Assay [1] in a line: antimalarial activity against Dd2 strain (AID 2302;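 active = growth inhibition above 50% at the single 2 µM test dose, taken to imply half-maximal potency below 2 µM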;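 also: 0% = DMSO untreated growth and 100% = chloroquine plus artemisinin killed control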). Conditions: P. falciparum Dd2 in RBCs, LDH growth readout, 72 h; at 2 µM; stronger effect = higher value.
Assay [2] in a line: human hepatoma cell viability loss – ATP luminescence, cytotoxicity control for P. falciparum antimalarial project, primary screen (AID 2303;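 active = inhibition above 50%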;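 also: 0% = DMSO wells and 100% = digitonin-killed cells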). As to conditions: HepG2 viability, 24-48 h, at 10 µM, stronger effect = higher value.
For assay [3], the target named is L-lactate dehydrogenase (Plasmodium falciparum (isolate CDC / Honduras)) (UniProt Q27743). As to the kind of experiment: PfLDH activity inhibition – cell lysate, 3D7 strain, counter-screen for P. falciparum growth inhibition project (AID 2304).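 Also: 0% = vehicle and 100% = reference inhibitor.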 As to conditions: P. falciparum 3D7 crude extract, LDH APAD/NBT absorbance; at 2 µM; stronger effect = higher value.
Assay [4] is described as follows: inhibition of 3D7 malaria parasite growth – strain 3D7 (AID 2306).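 Also: 0% = DMSO wells and 100% = chloroquine plus artemisinin control wells.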 Conditions: P. falciparum 3D7 erythrocytic growth, LDH absorbance, 72 h; at 2 µM; stronger effect = higher value.
In assay [5] the target is Calcium-dependent protein kinase 1 (Plasmodium falciparum (isolate 3D7)) (UniProt P62344). As to the kind of experiment: PfCDPK1 kinase inhibitors, biochemical, TCAMS library (AID 1159585; cut-off not given, nearly all actives have IC50 up to about 0.98 µM;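 also: inhibitors leave more ATP so luminescence rises with inhibition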). As to conditions: recombinant PfCDPK1, Kinase-Glo ATP depletion luminescence. A general note: In Kinase-Glo more light means more ATP remaining.
Assay [6] concerns the target Plasmodium falciparum protein kinase 6 (PK6, PF3D7_1337100) (UniProt Q8IDW1). In words: PfPK6 kinase inhibitors, biochemical, TCAMS library (AID 1159586). As to conditions: recombinant PfPK6, Kinase-Glo ATP depletion luminescence.
Assay [7] concerns the target Protein kinase 7 (PK7), Plasmodium falciparum 3D7 (PF3D7_0213400) (UniProt Q7YTF7). In words: inhibition of Plasmodium PK7 catalytic activity – biochemical, TCAMS antimalarial set, Kinase-Glo luminescence (AID 1159587). Conditions: recombinant PfPK7, Kinase-Glo ATP depletion luminescence.
Assay [8] addresses Calcium-dependent protein kinase 4 (Plasmodium falciparum (isolate 3D7)) (UniProt Q8IBS5). As to the kind of experiment: PfCDPK4 kinase inhibitors, biochemical, TCAMS library (AID 1159588; cut-off not given, nearly all actives have IC50 up to about 0.91 µM). As to conditions: recombinant PfCDPK4, Kinase-Glo ATP depletion luminescence.

Chain of Plasmodium falciparum protein kinase 6 (PK6, PF3D7_1337100) (Q8IDW1 1-305): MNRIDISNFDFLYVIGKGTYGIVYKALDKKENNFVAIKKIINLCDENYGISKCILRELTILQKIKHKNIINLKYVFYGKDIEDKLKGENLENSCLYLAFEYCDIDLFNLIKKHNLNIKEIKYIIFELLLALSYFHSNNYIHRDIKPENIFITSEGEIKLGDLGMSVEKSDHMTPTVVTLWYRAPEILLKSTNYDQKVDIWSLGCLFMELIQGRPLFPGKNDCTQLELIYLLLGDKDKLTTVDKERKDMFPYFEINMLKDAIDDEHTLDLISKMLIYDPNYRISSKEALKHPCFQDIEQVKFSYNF
Chain of Protein kinase 7 (PK7), Plasmodium falciparum 3D7 (PF3D7_0213400) (Q7YTF7 1-343): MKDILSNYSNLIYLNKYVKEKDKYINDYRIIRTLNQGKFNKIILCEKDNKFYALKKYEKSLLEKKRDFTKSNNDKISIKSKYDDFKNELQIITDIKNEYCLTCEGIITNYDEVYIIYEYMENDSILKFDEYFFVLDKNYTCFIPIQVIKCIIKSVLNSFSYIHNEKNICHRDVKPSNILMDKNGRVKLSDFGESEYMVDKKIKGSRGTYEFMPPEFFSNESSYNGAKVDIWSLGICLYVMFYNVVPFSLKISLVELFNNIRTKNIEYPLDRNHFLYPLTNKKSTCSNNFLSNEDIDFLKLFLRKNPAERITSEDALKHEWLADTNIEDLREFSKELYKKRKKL
Chain of Calcium-dependent protein kinase 1 (Plasmodium falciparum (isolate 3D7)) (P62344 whole entry, looked up): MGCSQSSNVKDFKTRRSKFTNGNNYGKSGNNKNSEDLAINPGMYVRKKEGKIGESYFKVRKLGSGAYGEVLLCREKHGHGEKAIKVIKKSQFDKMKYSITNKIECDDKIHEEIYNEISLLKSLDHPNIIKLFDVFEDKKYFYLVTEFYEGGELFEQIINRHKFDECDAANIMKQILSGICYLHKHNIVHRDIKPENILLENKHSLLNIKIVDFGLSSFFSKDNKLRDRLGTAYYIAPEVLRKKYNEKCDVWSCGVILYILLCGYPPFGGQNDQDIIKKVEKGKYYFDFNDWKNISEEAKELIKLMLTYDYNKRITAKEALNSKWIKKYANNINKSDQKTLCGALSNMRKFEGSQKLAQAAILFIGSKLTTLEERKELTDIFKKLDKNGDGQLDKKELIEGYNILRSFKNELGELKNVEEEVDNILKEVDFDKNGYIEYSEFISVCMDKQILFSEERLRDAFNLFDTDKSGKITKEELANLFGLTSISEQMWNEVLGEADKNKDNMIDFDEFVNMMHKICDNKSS
Chain of Calcium-dependent protein kinase 4 (Plasmodium falciparum (isolate 3D7)) (Q8IBS5 whole entry, looked up): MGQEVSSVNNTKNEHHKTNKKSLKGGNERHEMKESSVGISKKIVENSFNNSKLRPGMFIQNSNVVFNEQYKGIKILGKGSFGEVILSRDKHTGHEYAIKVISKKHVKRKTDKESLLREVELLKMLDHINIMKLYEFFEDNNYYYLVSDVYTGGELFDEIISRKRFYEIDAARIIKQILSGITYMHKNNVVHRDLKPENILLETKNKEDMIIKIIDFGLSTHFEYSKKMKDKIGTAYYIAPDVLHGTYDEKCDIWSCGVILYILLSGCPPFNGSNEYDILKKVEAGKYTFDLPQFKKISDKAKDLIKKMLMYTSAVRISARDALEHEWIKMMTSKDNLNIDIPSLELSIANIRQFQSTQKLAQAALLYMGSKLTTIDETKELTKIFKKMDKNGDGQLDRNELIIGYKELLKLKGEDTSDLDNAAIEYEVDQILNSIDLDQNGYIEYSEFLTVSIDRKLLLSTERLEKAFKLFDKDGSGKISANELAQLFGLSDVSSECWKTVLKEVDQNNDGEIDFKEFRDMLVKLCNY
Chain of L-lactate dehydrogenase (Plasmodium falciparum (isolate CDC / Honduras)) (Q27743 whole entry, looked up): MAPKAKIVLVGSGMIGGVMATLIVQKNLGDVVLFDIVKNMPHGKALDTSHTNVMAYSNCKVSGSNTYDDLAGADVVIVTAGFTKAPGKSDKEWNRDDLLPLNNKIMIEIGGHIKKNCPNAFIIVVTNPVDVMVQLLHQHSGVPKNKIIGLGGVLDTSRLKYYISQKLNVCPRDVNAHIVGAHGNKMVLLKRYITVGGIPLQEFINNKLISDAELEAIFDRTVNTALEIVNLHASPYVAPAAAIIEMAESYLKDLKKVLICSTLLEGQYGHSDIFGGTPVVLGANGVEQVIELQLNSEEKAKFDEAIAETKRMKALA

Consider `COc1ccccc1Cc1nc2ccccc2nc1SCC(=O)Nc1cccc(C(F)(F)F)c1`, for which the growth inhibition in assay [1] was 91% (active); in assay [4] it was 97% (active). Besides, the inhibition in assay [2] is 8%; in assay [3] it was 0%. For the same compound, the result in assay [5], in assay [6], in assay [7] and in assay [8] was inactive.

In the case of `c1ccc(CCNCc2ccc(-c3cccc(CNc4ccc5ncccc5c4)c3)cc2)cc1`, the growth inhibition in assay [1] is 17%; in assay [4], 91% (active). Also, the inhibition in assay [2] is 30%; in assay [3] it was 3%. For the same compound, the result in assay [5], in assay [6], in assay [7] and in assay [8] was inactive.

For `c1ccc(-c2nc(NCCCn3ccnc3)cc(-c3ccncc3)n2)cc1`, the growth inhibition in assay [1] was 100% (active); in assay [4], 103% (active). In addition, the inhibition in assay [2] is 42%; in assay [3], -8%. Also, the outcome in assay [5], in assay [6], in assay [7] and in assay [8] was inactive.

As for `CC(C)n1cc(CN2CCCC(C(=O)Nc3cccc(-c4cc5ccccc5[nH]4)c3)C2)cn1` (stereo not given), the values for the growth inhibition in assay [1] and in assay [4] were 65% (active) and 96% (active), respectively. The inhibition in assay [2] was 34%; in assay [3], -3%. Also, the result in assay [5], in assay [6], in assay [7] and in assay [8] was inactive.

As for `CSC1=NC(=Nc2ccccc2C)C2(CCC(C(C)(C)C)CC2)N1c1ccccc1Cl` (stereo not given), the growth inhibition in assay [1] is 89% (active); in assay [4], 96% (active). Besides, the inhibition is 3% in assay [2] and 4% in assay [3]. In addition, the outcome in assay [5], in assay [6], in assay [7] and in assay [8] was inactive.

For the compound `Cc1ccccc1C1CCN(C2CCC(NC(=O)/C=C/c3ccc(C(F)(F)F)cc3F)CC2)CC1` (stereo not given), the growth inhibition in assay [1] is 58% (active); in assay [4], 99% (active). Further, the inhibition in assay [2] was 72% (active); in assay [3], -2%. In addition, the outcome in assay [5], in assay [6], in assay [7] and in assay [8] was inactive.

Take `CC(C)[C@@H](C(=O)NCc1cccc(C(F)(F)F)c1)N1C(=O)CCC1C(=O)Nc1ccc([N+](=O)[O-])cc1` (stereo not given in full): the figures for the growth inhibition in assay [1] and in assay [4] were 2% and 94% (active), respectively. Besides, the results for the inhibition in assay [2] and in assay [3] were -5% and -2%, respectively. The result in assay [5], in assay [6], in assay [7] and in assay [8] was inactive.

As for `N#Cc1ccc2[nH]cc(-c3cn4cc(SC5CCCC5)ccc4n3)c2c1`, the growth inhibition is 21% in assay [1] and 92% (active) in assay [4]. Further, the inhibition in assay [2] is 1%; in assay [3], 3%. The outcome in assay [5], in assay [6], in assay [7] and in assay [8] was inactive.

`Cc1ncc([N+](=O)[O-])n1CCOC(=O)NC(Nc1ccc(Br)cc1)C(Cl)(Cl)Cl` (stereo not given): the growth inhibition is 102% (active) in assay [1] and 99% (active) in assay [4]. For the same compound, the inhibition in assay [2] is 0%; in assay [3], 5%. Besides, the outcome in assay [5], in assay [6], in assay [7] and in assay [8] was inactive.

With `CC1CC(NCCCNc2cc(=O)c3ccccc3[nH]2)c2c1cc(Cl)c(Cl)c2Cl` (stereo not given), the results for the growth inhibition in assay [1] and in assay [4] were 70% (active) and 98% (active), respectively. For the same compound, the figures for the inhibition in assay [2] and in assay [3] were 1% and 3%, respectively. Moreover, the result in assay [5], in assay [6], in assay [7] and in assay [8] was inactive.

With `Cc1cc(NCc2ccccc2)nc(NCc2ccccc2)n1`, the growth inhibition is 18% in assay [1] and 91% (active) in assay [4]. Further, the inhibition in assay [2] is 21%; in assay [3], 5%. The outcome in assay [5], in assay [6], in assay [7] and in assay [8] was inactive.

For the compound `N#Cc1ccc2c(c1)CN(CCC1CCC(NC(=O)c3cc4cnccc4[nH]3)CC1)CC2` (stereo not given), the growth inhibition in assay [1] is 28%; in assay [4], 97% (active). Also, the inhibition in assay [2] was 13%; in assay [3], -2%. The result in assay [5], in assay [6], in assay [7] and in assay [8] was inactive.

For `O=C(NCC1CC1)C1CCN(C(c2ccccc2)c2ccc(Cl)c(Cl)c2)CC1` (stereo not given), the growth inhibition in assay [1] is 96% (active); in assay [4], 97% (active). The inhibition in assay [2] is 7%; in assay [3] it was -1%. The outcome in assay [5], in assay [6], in assay [7] and in assay [8] was inactive.

As to `Cc1cccc2[nH]c(-c3cccc(-c4cccc(NC(=O)C(C)CN(C)C)c4)c3)nc12` (stereo not given), the growth inhibition was 97% (active) in assay [1] and 101% (active) in assay [4]. Moreover, the inhibition in assay [2] is 16%; in assay [3] it was -3%. Besides, the result in assay [5], in assay [6], in assay [7] and in assay [8] was inactive.

For the compound `Cc1ccc(C)c(Cn2c(N3CCC(C(=O)NCc4cccs4)CC3)nc3ccccc32)c1`, the growth inhibition was 73% (active) in assay [1] and 89% (active) in assay [4]. Also, the figures for the inhibition in assay [2] and in assay [3] were -2% and -6%, respectively. The result in assay [5], in assay [6], in assay [7] and in assay [8] was inactive.

As for `O=C(Nc1ccc(Cl)c(Cl)c1)Nc1ccccc1N1CCNCC1`, the growth inhibition in assay [1] is 22%; in assay [4], 101% (active). For the same compound, the figures for the inhibition in assay [2] and in assay [3] were 17% and 1%, respectively. The outcome in assay [5], in assay [6], in assay [7] and in assay [8] was inactive.

`COc1cc(C)nc2ccc(NC(=O)Nc3ccc4nc(C)cc(OC)c4c3)cc12`: the values for the growth inhibition in assay [1] and in assay [4] were 83% (active) and 102% (active), respectively. Also, the inhibition was 79% (active) in assay [2] and -7% in assay [3]. Further, the result in assay [5], in assay [6], in assay [7] and in assay [8] was inactive.

For the compound `FC(F)(F)c1cccc(CNC2CCN(CC3CCCCC3)CC2)c1`, the figures for the growth inhibition in assay [1] and in assay [4] were 12% and 101% (active), respectively. Moreover, the inhibition in assay [2] and in assay [3] was 0% throughout. Moreover, the outcome in assay [5], in assay [6], in assay [7] and in assay [8] was inactive.

Take `COc1ccc(NC(=O)CCNc2cc(C)nc(Nc3ccccc3)n2)cc1`: the growth inhibition in assay [1] is 15%; in assay [4], 92% (active). Further, the inhibition in assay [2] was -9%; in assay [3], -2%. Further, the result in assay [5], in assay [6], in assay [7] and in assay [8] was inactive.

Take `COc1cc(C(=O)NC2CCN(Cc3ccccc3)CC2)ccc1-c1cc2cc(Cl)c(Cl)cc2[nH]1`: the growth inhibition in assay [1] was 101% (active); in assay [4], 102% (active). Besides, the figures for the inhibition in assay [2] and in assay [3] were 33% and 5%, respectively. Further, the result in assay [5], in assay [6], in assay [7] and in assay [8] was inactive.

As usually defined, the inhibition is the change of the read-out against control, counted positive when it falls.
